Screens as filed in PubChem.
This is a sample that favours compounds with a hit; in the whole collection about 19% have one here.
HT1080NT lethal = kills 2HG-producing HT-1080-NT fibrosarcoma cells. HT-1080-NT fibrosarcoma viability, CellTiter-Glo ATP luminescence, 48 h. Potency, µM (highest dose often 46.1 µM), without a hit: top-dose activity, negative = less viability, most hits filed as cytotoxic. 360,000 compounds, 1.6% hits. AID 686970;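 further: NT is the 2HG producing partner of a matched IDH1 knockdown line; potency means the concentration at half of the fitted maximal effect; 0% = DMSO-treated cells and -100% = media-only wells without cells; nearly all actives have a fitted effect of over 55% in size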
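A 48-hour cytotoxicity screen used HT-1080-NT cells plated 2 hours before compound delivery. ATP-based CellTiter-Glo luminescence measured viability, normalized to DMSO and no-cell controls.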
TDP1 cell CPT = DT40-hTDP1 cell growth loss with CPT | chicken DT40 Tdp1-/-;hTDP1 cells + 20 nM CPT, ATP luminescence, 48 h | Potency, µM (series often up to 46.2 µM), for the others: at the highest dose activity change, negative = growth inhibition, hits mostly inhibitors | 420,000 compounds, 12% hits; further: potency means the concentration at half of the fitted maximal effect; nearly all actives have a fitted effect of over 55% in size
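Chicken DT40 Tdp1-/- cells stably complemented with human TDP1 were seeded at 400 cells/well in medium containing 20 nM camptothecin, exposed to pin-transferred compounds, and grown at 37 °C for at least 48 hr. Viability was read as ATP luminescence.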
TDP1 cell noCPT = qHTS for Inhibitors of human tyrosyl-DNA phosphodiesterase 1 (TDP1): qHTS in cells in absence of CPT; DT40 Tdp1-/- hTDP1 cells, no CPT, ATP luminescence, 48 h; Potency, µM (top dose mostly 46.2 µM), inactives show at the highest dose activity change, negative = growth inhibition, usual class: inhibitors; 420,000 compounds, 15% hits; further: potency means the concentration at half of the fitted maximal effect; nearly all actives have a fitted effect of over 55% in size
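Readout: luminescence from CellTiter-Glo after 30 min in the dark at RT. Cells: DT40 Tdp1-/- with stable hTDP1, 400/well. Exposure: compounds alone, ≥48 hr, 37 °C.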
HT1080 IDH1KD tx = kills HT-1080 cells with IDH1 knockdown. HT-1080 IDH1 knockdown viability, ATP luminescence, 48 h. 360,000 compounds, 2% hits. Potency, µM (doses to about 46.1 µM), for the others: top-dose activity, negative = toxicity, hits mostly cytotoxic. AID 686971;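 further: potency means the concentration at half of the fitted maximal effect; 0% = DMSO wells and -100% = cell-free medium wells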
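Cytotoxicity counter-line: IDH1KD HT-1080, 48 h, CellTiter-Glo. Curves classed by r2, magnitude and activity.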
IL1B secr inh = inflammasome signaling inhibition, IL-1 beta readout. THP-1 LPS/ATP IL-1B secretion, AlphaLISA, 16 h; stronger effect = lower value. activity change, % at 57.5 µM. 360,000 compounds, 4.7% hits. AID 743279; in the data active means activity change below about -50%; inconclusive means mostly about -30% to -49%
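THP-1 cells pretreated 1 hr with compounds (up to 57.5 uM final), then stimulated with LPS (250 ng/mL final) plus ATP (1.25 mM final); secreted IL-1B measured by AlphaLISA after 16 hr, decreased signal indicating inhibition.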
Active calls of the source: *; ? = inconclusive; . = no result given; [ ] = dose if it differs, or a comment. Unless noted, the call rests on the fitted dose curve; in most records, active means well fitted curve in the direction sought with a large enough effect; inconclusive means small, poorly fitted or top-dose-only effect, or another doubt; inactive means no such curve, though single readings can be large; an effect the other way counts as inactive or inconclusive. Unless noted, on the % scale 0 is the no-effect control and ±100 the full control effect.

SMILES	HT1080NT lethal	TDP1 cell CPT	TDP1 cell noCPT	HT1080 IDH1KD tx	IL1B secr inh
COc1ccc(OC)c(CCNC(=O)c2ccc(CS(=O)(=O)c3ccc(Br)cc3)o2)c1	-3.3%	20.6µM*	?	0.6%	-11.7
O=C(CNC(=O)c1cccs1)NCCN1CCN(c2ccccc2F)CC1	10.6%	1.3%	-16.9%	11.8%	14.1
COc1cc(OC)c(C(=O)NC23CC4CC(CC(C4)C2)C3)cc1OC	-3.9%	?	18.4µM*	-7.5%	3.3
CCOc1ccc(CNC(=O)Cn2c(=O)c3cccn3c3ccc(F)cc32)cc1OC	.	-18.0%	-21.6%	.	.
CC(C)Nc1nc2c(S(=O)(=O)c3cccc(Cl)c3)nnn2c2ccsc12	.	-29.2%	-29.2%	.	.
O=C(Cn1c(=O)oc2cc(S(=O)(=O)NCc3ccccc3)ccc21)NCc1ccco1	-3.0%	?	?	5.8%	-12.7
Cc1cc(C)cc(NC(=O)CN(Cc2ccccc2)S(C)(=O)=O)c1	-8.1%	?	13µM*	-9.1%	0.3
COc1ccc(NC(=O)COCc2cc(-c3ccc4c(c3)OCO4)on2)cc1	.	-25.8%	-29.8%	.	.
Cc1oc(-c2ccccc2NC(=O)C2CCC2)nc1CNC(=O)c1ccccn1	.	-29.4%	-20.9%	.	.
CCCCN(C=O)c1c(CC)nc2c(OCc3cccc(Cl)c3)cccn12	-3.8%	?	?	-21.8%	14.2
COc1cc(-c2cc(O)c(-c3ccc4ccccc4n3)c(=O)[nH]2)cc(OC)c1OC	?	?	14.6µM*	-26.0%	3.6
Cc1cc(OCC(=O)OCC(=O)NC2CCS(=O)(=O)C2)ccc1Cl (centres undefined)	17.8%	-1.0%	2.1%	12.8%	-17.1
Cc1cc(Nc2ccccc2)nc(N2CCOCC2)n1	1.2%	-18.7%	-11.4%	8.8%	-9.6
CCN1C(=O)/C(=C\C=C2/C=CC=CN2CC)SC1=S	-19.2%	?	29.1µM*	-17.5%	?
CCN(CC)CC(=O)n1c2c(c3ccccc31)CCCC2	-1.2%	0.6%	-28.6%	1.8%	-6.6
COc1cc2c(cc1OC)C(Cc1ccccc1[N+](=O)[O-])=NCC2	-0.9%	?	23.1µM*	-1.4%	12.2
CCC(=O)N1c2ccccc2NC2=C(C(=O)CC(C)(C)C2)C1c1cccnc1 (centres undefined)	20.8%	1.2%	-8.1%	14.5%	3.4
CC(C)=CCC/C(C)=C/Cc1c(O)ccc(C(=O)/C=C/c2ccc(O)cc2)c1O	?	?	20.6µM*	-26.4%	-80.0*
CC(=O)c1ccccc1NC(=O)CCCNC(=O)c1ccc(Cl)cc1	-10.3%	-10.1%	?	-5.6%	17.6
Nc1c([N+](=O)[O-])cc2c3c(cccc13)CC2	-20.5%	-89.5%	-77.8%	?	0.0
O=C(Nc1cccc(C(F)(F)F)c1)Nn1cnnc1	-1.6%	-5.3%	14.3%	-0.3%	-6.5
NC1=NC[C@H](Cc2ccc(O)cc2)N1CC1CCCCC1	-2.4%	?	14.6µM*	-4.3%	-3.9
O=S(=O)(c1cccs1)N1CN(Cc2ccco2)c2nc3ccccc3nc21	-13.2%	?	13µM*	-15.2%	-18.6
Cc1c(C(=O)N2CCOCC2)c(S(=O)(=O)Nc2ccccc2F)c(C)n1C	11.7%	0.1%	26.0%	-7.9%	-15.7
CSc1cccc(NC(=O)CN(C)S(=O)(=O)c2ccc3c(c2)n(C)c(=O)c(=O)n3C)c1	.	-15.9%	-24.6%	.	.
SMILES	HT1080NT lethal	TDP1 cell CPT	TDP1 cell noCPT	HT1080 IDH1KD tx	IL1B secr inh
CCOC(=O)C(=Cc1ccc2c(c1)OCO2)c1ccccc1	-7.9%	-6.5%	?	-6.1%	-5.7
Cc1ccc(NC(=O)C(Cc2c[nH]c3ccccc23)NC(=O)OCC(C)C)cc1 (centres undefined)	.	18.4µM*	23.1µM*	.	.
CCOC(=O)C1=NNC(C(=O)c2ccc(C)cc2)C1c1ccc(C)cc1 (centres undefined)	-1.3%	?	16.4µM*	-4.7%	-5.6
OCCN1CCN(CC/C=C2/c3ccccc3Sc3ccc(C(F)(F)F)cc32)CC1	20.6µM*	20.6µM*	9.44µM*	20.6µM*	?
Cc1cccc(C(=O)N2c3ncnn3C3(CCCCC3)[C@@H]3CCCC[C@@H]32)c1	.	?	23.1µM*	.	.
Cc1ccc(C)c(NS(=O)(=O)c2ccc(OCC(=O)NCc3ccco3)cc2)c1	6.2%	?	23.1µM*	11.7%	8.8
Cc1cc2cc(CNC(=O)c3ccc(Br)o3)ccc2[nH]1	0.0%	?	?	2.1%	-14.8
O=C(c1cc(COc2ccc(F)cc2F)on1)N1CCCC(c2ccccc2)C1 (centres undefined)	-14.6%	-18.4%	?	?	?
Oc1ccccc1/C=N/Nc1nn[nH]n1	26.5%	-7.6%	-7.0%	-11.5%	-25.9
CN1CCN(c2nc3cc(N4CCOCC4)ccc3s2)CC1	-0.7%	6.2%	?	11.3%	29.7
Cc1ccc(NC(=O)CCCn2nc(C)c3sc4ccccc4c3c2=O)c(Cl)c1	.	7.9%	-4.1%	.	.
Cc1ccc(Cl)cc1N1CCN(C2CCCCC2NS(=O)(=O)c2ccccc2)CC1 (centres undefined)	-6.9%	16.4µM*	18.4µM*	3.3%	21.4
Cc1nc2c3ccccc3nc(NNC(=O)CCC(=O)N3CCCC(C)C3)n2n1 (centres undefined)	-0.4%	-1.2%	-16.8%	-0.8%	2.4
CC1CC(C)CN(C(=O)c2cc(S(=O)(=O)N3CCCCC3)ccc2Cl)C1 (centres undefined)	-2.1%	16.4µM*	14.6µM*	0.3%	47.6
CCCN(CCC)S(=O)(=O)c1ccc(C(=O)Nc2nnc(CSC)o2)cc1	?	?	?	?	86.0
COc1ccc(Cl)cc1NC(=O)c1c(NCc2cccs2)sc2c1CCC(C)C2 (centres undefined)	.	?	13µM*	.	.
CCOC(=O)/C(O)=C/c1ncc(C(F)(F)F)cc1Cl	5.8%	23.1µM*	?	8.3%	16.4
Cc1ccc(C(=O)N2CCC(Cc3ccccc3)CC2)cc1S(=O)(=O)N1CCOCC1	-3.0%	?	9.2µM*	3.9%	-18.5
CCN1CCCC1CNCc1cc2ccc(SC)cc2nc1-c1cc(OC)ccc1OC (centres undefined)	.	-6.0%[9.04 µM]	-6.6%	.	.
O=C(COC(=O)C12CC3CC(CC(C3)C1)C2)NCC1CCCO1 (centres undefined)	.	-6.5%	-27.9%	.	.
CCc1nc2c(OCC(=O)c3ccc(Cl)cc3Cl)cccn2c1N(C)C(=O)c1cccs1	?	16.4µM*	18.4µM*	?	?
